This is part of a sample that, as a whole, favours compounds with a hit. Of some 83,000 tested, about 20% had one in any assay.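 Method: cells in 96-well plates; compound added at one concentration; 48 h incubation; percent growth measured; values under 10 scored active.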 A number with no mark means an inactive call. Active and inactive are the calls of the source.
Tests used:
Experiment in all cases: NCI-60 one-dose screen, 48 h (100 = growth as untreated, 0 = no growth, -100 = all killed)
Settings in all cases: 10 µM unless noted
SK-MEL-2 melanoma = system: SK-MEL-2 melanoma
EKVX NSCLC = system: EKVX NSCLC
SN12C renal = system: SN12C renal
UO-31 renal = system: UO-31 renal
TK-10 renal = system: TK-10 renal
ACHN renal = system: ACHN renal
CAKI-1 renal = system: CAKI-1 renal
A498 renal = system: A498 renal
CCRF-CEM leukemia = system: CCRF-CEM leukemia
MOLT-4 leukemia = system: MOLT-4 leukemia

SMILES | growth (SK-MEL-2 melanoma) | growth (EKVX NSCLC) | growth (SN12C renal) | growth (UO-31 renal) | growth (TK-10 renal) | growth (ACHN renal) | growth (CAKI-1 renal) | growth (A498 renal) | growth (CCRF-CEM leukemia) | growth (MOLT-4 leukemia)
Nc1n[nH]c2cccc(C#Cc3cccc(C(=O)Nc4cc(C(F)(F)F)cc(C(F)(F)F)c4)c3)c12 | 72.2% | 92% | 61.1% | 42.5% | 109% | 76.3% | 96.2% | 89.3% | 12.1% | 35.4%
C=CCN=c1sc2c(n1NC(=O)c1cc3ccc1CCc1ccc(cc1)CC3)C(=O)c1ccccc1C2=O | -17.3% (active) | -20.2% (active) | -96.6% (active) | -35.2% (active) | 58.3% | -95.3% (active) | 20.3% | 56% | -3.65% (active) | -15.5% (active)
C=C(C)[C@@H]1CC[C@]2(CO)CC[C@]3(C)[C@H](CC[C@@H]4[C@@]5(C)CC[C@H](NCO)C(C)(C)[C@@H]5CC[C@]43C)[C@@H]12 | -60.9% (active) | 8.09% (active) | -92.4% (active) | -99.2% (active) | -64.8% (active) | -99.2% (active) | -96.9% (active) | 79% | -9.15% (active) | -26.7% (active)
COC12C=C/C(=C(/C(=O)OCc3ccncc3)C(=O)CCCCCCCCC3(OC)C=C/C(=C(/C(=O)OCc4ccncc4)C(=O)CCCCCCCC1)O3)O2 | -1.63% (active) | -22.1% (active) | -30.6% (active) | -70.9% (active) | -45% (active) | -64% (active) | -48.6% (active) | -87.6% (active) | -14.8% (active) | -1.82% (active)
COc1ccc(/C=N/NC(=O)c2ccc(-n3cc(-c4ccccc4)nn3)cc2)cc1OC | 108% | 102% | 103% | 108% | 113% | 98% | 81% | 100% | 99.2% | 95.6%
COC(=O)CC[C@H](C)[C@H]1CC[C@H]2[C@@H]3CC[C@@H]4CC5(CC[C@]4(C)[C@H]3CC(=O)[C@]12C)Nc1ccccc1NC5=NC(C)(C)C (some centres undefined) | 90.9% | 87.5% | 87.9% | 88.7% | 97.4% | 86.4% | 59.2% | 63.5% | 54.7% | 54.6%
O=C(Nc1ccc(OS(=O)(=O)c2ccc(F)cc2)cc1)C1CCCCCC1 | 98.2% | 96% | 88.9% | 101% | 107% | 110% | 91.7% | 85.1% | 81.5% | 77.4%
N#C/C(=C\c1c(-c2ccccc2)[nH]c2ccccc12)C(N)=O | 111% | 83.7% | 94.2% | 93.4% | 124% | 88.8% | 63.2% | 73.7% | 66.1% | 61.6%
CCN(CC)CC(O)COc1c(Br)c(Br)c(Br)c2c1OC(C)(C)C2 (centres undefined) | 338% | 105% | 79.4% | 91.2% | 58.4% | 97.9% | 17.6% | -86.9% (active) | 45.8% | 22.3%
CN(C)CCNC(=O)c1ccc(-c2nc3ccc4[nH]ncc4c3c3c2C2CCC3C2)cc1 (centres undefined) | -5.51% (active) | 68.4% | 10.2% | 8.05% (active) | 83% | 17.4% | 15.2% | -20.9% (active) | 6.57% (active) | -8.33% (active)
Cn1ccnc1C(=O)/C=C/c1ccc(C(=O)Nc2ccccc2O)cc1 | 78% | 56.5% | 12.6% | 33.3% | 107% | 10.5% | 26.8% | 55.7% | -9.45% (active) | 17%
CCN1C(=O)N(CC)C2C1NN=c1s/c(=C\c3ccccc3F)c(=O)n12 (centres undefined) | 37.2% | 53% | 23.9% | 40.4% | 70.3% | 27.5% | 17.4% | 3.4% (active) | 8.85% (active) | 10.2%
O=C(NCCNc1nccc(Nc2ccc(S(=O)(=O)Nc3ccccn3)cc2)n1)c1cccc([N+](=O)[O-])c1 | 101% | 98.6% | 99.9% | 82.5% | 100% | 102% | 93.6% | 83.6% | 101% | 93.8%
CCN(CC)CCn1c2ccc(O)cc2c2sc3cc(O)ccc3c(=O)c21 | 57.9% | 48.8% | 20.9% | 26% | 64.9% | 3.32% (active) | 43.5% | 41.6% | 14.6% | 9.25% (active)
CCC(=O)Oc1ccc(-c2ccccc2)cc1Br | 110% | 102% | 104% | 102% | 101% | 113% | 98.7% | 63.5% | 102% | 111%
Cn1cc(C(=O)c2nc(-c3c[nH]c4ccccc34)no2)c2cc(F)ccc21 | 26.9% | 57.5% | 59.5% | 42.4% | 57.6% | 49.6% | 32.9% | 25.3% | 23.9% | 38.9%
Cc1c(-c2ccc(O)cc2)n(Cc2ccc(OCCN3CCCCCC3)cc2)c2ccc(O)cc12 | 106% | 75.2% | 81% | 52.6% | 78% | 91.9% | 50.6% | 53.7% | 57.5% | 39.8%
C#CCNC(=O)[C@H](CC)[C@H]1CC[C@H](C)[C@H]([C@@H](C)[C@H](O)[C@H](C)C(=O)[C@H](CC)C2O[C@]3(C=CC(=O)[C@]4(CC[C@@](C)([C@H]5CC[C@](O)(CC)[C@H](C)O5)O4)O3)[C@H](C)C[C@@H]2C)O1 (some centres undefined) | 45% | 51.3% | 48.7% | 47.9% | 87.1% | 45% | 17.4% | 38.5% | 27.3% | 32.4%
C=CCn1c(C)nc2ccc(Nc3nc(Nc4ccc5nc(C)n(CC=C)c5c4)c4ccccc4n3)cc21 | -83.8% (active) | 2.58% (active) | -74.9% (active) | -91.4% (active) | -88.5% (active) | -80% (active) | -24.1% (active) | 99.5% | -20.8% (active) | -45.5% (active)
O=C1/C(=C/c2ccccc2O)CC/C1=C\c1ccccc1O | 105% | 56.9% | 27.7% | 46.4% | 160% | 70.2% | 92.4% | 108% | 1.74% (active) | 6.67% (active)
O=C1c2c(c3c4ccccc4[nH]c3c3ccc4ccccc4c23)C(=O)N1CCN1CCNCC1 | 104% | 84.7% | 65.2% | 56.7% | 108% | -49.4% (active) | 63.3% | 61.2% | 0.375% (active) | -20.3% (active)
CC(=O)N1N=C(c2ccc(C(F)(F)F)c(F)c2)CC1c1[nH]c(C)c(C(=O)NCC(F)(F)F)c1C (centres undefined) | 106% | 88.4% | 50.1% | 26% | 68.5% | 18.7% | 58.7% | 54.9% | 90% | 82.6%
COc1ccc(NC2=C(I)C(=O)c3ncccc3C2=O)cc1 | 29.1% | 64.8% | -96.4% (active) | -92.6% (active) | 51.1% | -12.7% (active) | 24.1% | 65.3% | 11% | –
CCCCCCCCCCC(CN(CC)CC)C(O)c1ccccc1 (centres undefined) | 65.8% | 41.8% | 57.1% | 24.4% | 45.3% | 31.6% | 45.5% | 56.4% | 4.36% (active) | -15.2% (active)
COc1ccc(C(=O)N2c3ccccc3Sc3ccccc32)c(OC)c1 | 38.3% | 34% | 51.6% | 48.3% | 55.8% | 43.5% | 36.8% | 5.16% (active) | 16.5% | 12%
COC1=CC(c2ccc[nH]2)=N/C1=C\c1[nH]c(C)c(C(=O)OC(C)C)c1C | -61.6% (active) | -41.9% (active) | -2.47% (active) | -87.5% (active) | 3.42% (active) | -82.9% (active) | -32.4% (active) | -37.8% (active) | 13.5% | -5.6% (active)
CCCn1cc2c(=O)nc3sc(Cc4ccccc4)c(C)n3c2n1 | 93.7% | 104% | 104% | 78.5% | 92.9% | 109% | 87.7% | 100% | 92.3% | 78%

Reference: PubChem BioAssay (NCI)
